Measured values reported in PubChem BioAssay (Tox21).
Results filed as inconclusive are left out. Active and inactive are the calls of the source. Unless noted, the call rests on the fitted dose curve.

Columns and labels:
[1] = target: Peroxisome proliferator-activated receptor delta (Homo sapiens) (UniProt Q03181); assay: qHTS assay to identify small molecule agonists of the peroxisome proliferator-activated receptor delta (PPARd) signaling pathway (AID 743212); further: on the % scale 0 is the no-effect control and ±100 the full control effect
Procedure, shortened: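 HEK293H PPARd-bla cells; 5 h preincubation 37 C/5% CO2; compound (DMSO) 37 C; LiveBLAzer B/G FRET substrate 2 h RT; fluorescence intensity.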

[2] = qHTS assay to identify small molecule antagonists of the peroxisome proliferator-activated receptor delta (PPARd) signaling pathway - cell viability counter screen (AID 743213; active means well fitted curve in the direction sought with a large enough effect in the repeat runs; an effect the other way counts as inactive or inconclusive; further: on the % scale 0 is the no-effect control and ±100 the full control effect; nearly all actives have a fitted effect of over 50% in size)
Procedure, shortened: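 In this counter screen, HEK293H cells carrying a UAS-beta-lactamase reporter are co-treated with test compounds and 300 nM L165041 (final) for 17 h at 37 C; cell viability is quantified by CellTiter-Glo luminescence.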

[3] = target: Peroxisome proliferator-activated receptor delta (Homo sapiens) (UniProt Q03181); assay: qHTS assay to identify small molecule antagonists of the peroxisome proliferator-activated receptor delta (PPARd) signaling pathway (AID 743215; active means well fitted inhibition curve with a large enough effect in the signal ratio in the repeat runs, not every such curve was filed as active; the % refers to the signal ratio;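 further: cells stimulated with agonist L165041 at 300 nM final during compound exposure; series mostly up to about 62 µM; on the % scale 0 is the no-effect control and ±100 the full control effect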)
Procedure, shortened: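 With L165041 present at 300 nM final, compounds were incubated 17 h at 37 C on PPARd UAS-bla HEK293H cells. A FRET-based beta-lactamase substrate was then applied for 2 h at room temperature and fluorescence intensity recorded.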

[4] = target: Bile acid receptor (Homo sapiens) (UniProt Q96RI1); assay: qHTS assay to identify small molecule antagonists of the farnesoid-X-receptor (FXR) signaling pathway (AID 743217; active means well fitted inhibition curve with a large enough effect in the signal ratio in the repeat runs, not every such curve was filed as active; the % refers to the signal ratio; further: on the % scale 0 is the no-effect control and ±100 the full control effect)
Procedure, shortened: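 In this cell-based antagonist screen, inhibition of CDCA-driven (50 uM final) UAS-beta-lactamase expression in HEK 293T cells was measured by FRET fluorescence following 16 h compound exposure at 37 °C.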

[5] = qHTS assay to identify small molecule agonists of the farnesoid-X-receptor (FXR) signaling pathway - cell viability counter screen (AID 743218; active means well fitted curve in the direction sought with a large enough effect in the repeat runs; an effect the other way counts as inactive or inconclusive; further: on the % scale 0 is the no-effect control and ±100 the full control effect; nearly all actives have a fitted effect of over 45% in size)
Procedure, shortened: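 After 16 h at 37 C with test compounds, FXR-bla HEK 293T cells were given LiveBLAzer B/G substrate for 2 h at RT and then CellTiter-Glo; luminescence was taken after 30 min.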

[6] = target: Bile acid receptor (Homo sapiens) (UniProt Q96RI1); assay: qHTS assay to identify small molecule agonists of the farnesoid-X-receptor (FXR) signaling pathway (AID 743220; active means well fitted activation curve with a large enough effect in the signal ratio in the repeat runs, not every such curve was filed as active; the % refers to the signal ratio; further: on the % scale 0 is the no-effect control and ±100 the full control effect)
Procedure, shortened: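 Beta-lactamase reporter under UAS control in GeneBLAzer FXR HEK 293T cells (5000/well) measured with LiveBLAzer FRET substrate after 2 h at room temperature. Compound exposure lasted 16 h at 37C.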

[7] = qHTS assay to identify small molecule antagonists of the farnesoid-X-receptor (FXR) signaling pathway - cell viability counter screen (AID 743221; active means well fitted cell-killing curve with a large enough effect in the repeat runs, not every such curve was filed as active; further: on the % scale 0 is the no-effect control and ±100 the full control effect; nearly all actives have a fitted effect of over 50% in size)
Procedure, shortened: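 Luminescence from CellTiter-Glo measures cytotoxicity in GeneBLAzer FXR-UAS-bla HEK 293T cells. Cells were exposed to compounds with 50 uM chenodeoxycholic acid (final) for 16 h at 37 C, in wells also used for the reporter readout.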

[8] = target: Vitamin D3 receptor (Homo sapiens) (UniProt P11473); assay: qHTS assay to identify small molecule agonists of the vitamin D receptor (VDR) signaling pathway (AID 743222); further: on the % scale 0 is the no-effect control and ±100 the full control effect
Procedure, shortened: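 VDR-bla cells were seeded, left 4 h, treated with compounds in DMSO for 16 h, incubated 2 h at RT with B/G FRET substrate, and read for fluorescence.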

[9] = qHTS assay to identify small molecule agonists of the vitamin D receptor (VDR) signaling pathway - cell viability counter screen (AID 743224; active means well fitted curve in the direction sought with a large enough effect in the repeat runs; an effect the other way counts as inactive or inconclusive; further: series mostly up to about 63 µM; on the % scale 0 is the no-effect control and ±100 the full control effect; nearly all actives have a fitted effect of over 50% in size)
Procedure, shortened: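 Here cell health was gauged by luminescent ATP detection (CellTiter-Glo, 30 min RT) in VDR-bla cells that had been incubated with test compounds for 16 h at 37C and 5% CO2.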

[10] = qHTS assay to identify small molecule antagonists of the vitamin D receptor (VDR) signaling pathway - cell viability counter screen (AID 743225; active means well fitted curve in the direction sought with a large enough effect in the repeat runs; an effect the other way counts as inactive or inconclusive; further: on the % scale 0 is the no-effect control and ±100 the full control effect; nearly all actives have a fitted effect of over 50% in size)
Procedure, shortened: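 Read-out: CellTiter-Glo luminescence measured 30 min after reagent addition at room temperature. Cells were VDR-bla HEK 293T exposed 16 h at 37C, 5% CO2, to compound with 3 nM final calcitriol agonist.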

[11] = qHTS assay to identify small molecule agonists of the NFkB signaling pathway (AID 1159509; active means well fitted curve in the direction sought with a large enough effect in the signal ratio in the repeat runs, not every such curve was filed as active; the % refers to the signal ratio)
Procedure, shortened: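 ME-180 NFkB-bla, 2,000 cells/well, overnight plating; cpd pinned in DMSO, 5 h 37 C; B/G FRET substrate 1.5 h RT; ex 405, em 460/530 nm.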

[12] = qHTS assay to identify small molecule agonists of the NFkB signaling pathway - cell viability counter screen (AID 1159515); further: series mostly up to about 61 µM; on the % scale 0 is the no-effect control and ±100 the full control effect; nearly all actives have a fitted effect of over 55% in size
Procedure, shortened: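 5 hr compound treatment of NFkB-bla ME-180 cells (2,000/well, seeded overnight beforehand), followed by reporter substrate for 1.5 hr. CellTiter-Glo added afterward; luminescence after 30 min RT.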

[13] = qHTS assay to identify small molecule agonists of the endoplasmic reticulum stress response signaling pathway (AID 1159516; active means well fitted activation curve with a large enough effect in the signal ratio in the repeat runs, not every such curve was filed as active; the % refers to the signal ratio; further: on the % scale 0 is the no-effect control and ±100 the full control effect)
Procedure, shortened: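 Reporter HeLa cells (ESRE-beta-lactamase) underwent 5 hr compound incubation at 37 C and 5% CO2 in quantitative HTS format. Detection followed 2 hr of FRET substrate loading at room temperature.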

[14] = qHTS assay to identify small molecule agonists of the endoplasmic reticulum stress response signaling pathway - cell viability counter screen (AID 1159517)
Procedure, shortened: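 HeLa cells carrying an ESRE-driven beta-lactamase reporter receive compound for 5 hr at 37 C. Cell viability is then gauged with CellTiter-Glo by luminescence, 30 min at room temperature.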

[15] = qHTS assay to identify small molecule antagonists of the retinoid-related orphan receptor gamma (ROR-gamma) signaling pathway - cell viability counter screen (AID 1159520; active means well fitted curve in the direction sought with a large enough effect in the repeat runs; an effect the other way counts as inactive or inconclusive)
Procedure, shortened: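 Cytotoxicity was read from cellular ATP (CellTiter-Glo luminescence) after 16 hr at 37 C with 1 uM doxycycline induction. The inducer was added 2 hr after compound transfer to Tet-on ROR gamma CHO cells.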

[16] = target: Nuclear receptor ROR-gamma (Homo sapiens) (UniProt P51449); assay: qHTS assay to identify small molecule antagonists of the retinoid-related orphan receptor gamma (ROR-gamma) signaling pathway (AID 1159521; active means well fitted curve in the direction sought with a large enough effect in the repeat runs; an effect the other way counts as inactive or inconclusive)
Procedure, shortened: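 CHO Tet-on RORγ, RORE-luc reporter. Cpd 2 h pre-incubation, then dox hyclate 1 uM final, 16 h, 37 C/5% CO2. ONE-Glo luminescence; decrease = antagonist.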

[17] = qHTS assay to identify small molecule agonists of the AP-1 signaling pathway - cell viability counter screen (AID 1159525); further: nearly all actives have a fitted effect of over 55% in size
Procedure, shortened: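 Luminescent ATP readout (Cell Titer Glo, 30 min RT), normalised to DMSO and tetra n-octyl ammonium bromide controls. Cells were ME-180 AP-1-bla in 0.5% dialyzed FBS Opti-MEM, with a 5 h, 37 °C compound exposure.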

[18] = qHTS assay to identify small molecule agonists of the AP-1 signaling pathway (AID 1159526); further: on the % scale 0 is the no-effect control and ±100 the full control effect
[19] = target: Retinoic acid receptor RXR-alpha (Homo sapiens) (UniProt P19793); assay: qHTS assay to identify small molecule agonists of the RXR signaling pathway (AID 1159527); further: on the % scale 0 is the no-effect control and ±100 the full control effect; nearly all actives have a fitted effect of over 35% in size
Procedure, shortened: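 Read-out: beta-lactamase FRET ratio (405 nm excitation, 460 and 530 nm emission) after 2 hr substrate loading at room temperature. Cells were RXR-alpha-UAS-bla HEK 293T treated with compounds for 16 hr in 2% charcoal-stripped FBS medium.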

[20] = target: Vitamin D3 receptor (Homo sapiens) (UniProt P11473); assay: qHTS assay to identify small molecule antagonists of the vitamin D receptor (VDR) signaling pathway (AID 743223; active means well fitted inhibition curve with a large enough effect in the signal ratio in the repeat runs, not every such curve was filed as active; the % refers to the signal ratio; further: on the % scale 0 is the no-effect control and ±100 the full control effect)
Procedure, shortened: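 Antagonist mode uses 1alpha,25-dihydroxyvitamin D3 at 3 nM final as stimulus. VDR-bla cells receive compounds in DMSO, incubate 16 h at 37C, then a beta-lactamase FRET substrate for 2 h at room temperature before fluorescence measurement.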

Sequence of Retinoic acid receptor RXR-alpha (Homo sapiens) (P19793 whole entry, looked up): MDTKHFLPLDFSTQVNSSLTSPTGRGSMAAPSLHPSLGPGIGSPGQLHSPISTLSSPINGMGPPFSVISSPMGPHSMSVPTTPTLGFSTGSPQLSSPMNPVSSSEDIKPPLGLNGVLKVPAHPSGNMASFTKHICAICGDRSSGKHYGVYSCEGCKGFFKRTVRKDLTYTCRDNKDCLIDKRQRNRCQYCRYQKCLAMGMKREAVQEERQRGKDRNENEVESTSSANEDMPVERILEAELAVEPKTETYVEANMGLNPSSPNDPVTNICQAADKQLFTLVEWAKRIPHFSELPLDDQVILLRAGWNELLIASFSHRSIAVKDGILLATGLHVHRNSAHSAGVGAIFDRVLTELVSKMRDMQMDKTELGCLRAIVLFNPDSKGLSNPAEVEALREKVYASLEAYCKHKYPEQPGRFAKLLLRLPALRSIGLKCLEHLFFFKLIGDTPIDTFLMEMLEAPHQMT
Sequence of Bile acid receptor (Homo sapiens) (Q96RI1 whole entry, looked up): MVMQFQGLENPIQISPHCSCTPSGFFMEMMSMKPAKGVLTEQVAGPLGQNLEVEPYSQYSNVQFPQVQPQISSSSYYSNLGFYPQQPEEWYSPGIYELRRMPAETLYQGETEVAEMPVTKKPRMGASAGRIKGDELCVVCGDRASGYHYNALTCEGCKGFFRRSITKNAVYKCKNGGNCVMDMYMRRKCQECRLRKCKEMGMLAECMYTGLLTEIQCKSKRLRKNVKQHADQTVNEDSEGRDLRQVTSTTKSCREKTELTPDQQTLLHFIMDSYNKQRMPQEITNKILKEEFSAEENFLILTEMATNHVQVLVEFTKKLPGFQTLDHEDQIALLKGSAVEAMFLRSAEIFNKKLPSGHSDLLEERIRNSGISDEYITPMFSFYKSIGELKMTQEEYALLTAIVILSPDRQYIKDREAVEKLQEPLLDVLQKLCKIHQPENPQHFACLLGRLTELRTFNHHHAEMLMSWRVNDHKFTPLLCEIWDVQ
Sequence of Peroxisome proliferator-activated receptor delta (Homo sapiens) (Q03181 whole entry, looked up): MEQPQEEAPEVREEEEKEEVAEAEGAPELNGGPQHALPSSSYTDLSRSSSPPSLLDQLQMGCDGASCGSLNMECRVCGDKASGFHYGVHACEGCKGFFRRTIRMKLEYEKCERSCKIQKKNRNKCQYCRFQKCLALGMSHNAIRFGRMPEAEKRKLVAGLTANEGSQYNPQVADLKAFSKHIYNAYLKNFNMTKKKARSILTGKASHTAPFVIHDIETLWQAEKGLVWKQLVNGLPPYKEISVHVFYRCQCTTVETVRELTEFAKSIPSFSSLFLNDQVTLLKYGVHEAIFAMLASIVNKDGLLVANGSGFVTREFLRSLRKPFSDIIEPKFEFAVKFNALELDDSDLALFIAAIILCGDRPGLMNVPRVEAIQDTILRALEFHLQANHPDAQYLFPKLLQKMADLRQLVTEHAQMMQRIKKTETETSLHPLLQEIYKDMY
Sequence of Vitamin D3 receptor (Homo sapiens) (P11473 whole entry, looked up): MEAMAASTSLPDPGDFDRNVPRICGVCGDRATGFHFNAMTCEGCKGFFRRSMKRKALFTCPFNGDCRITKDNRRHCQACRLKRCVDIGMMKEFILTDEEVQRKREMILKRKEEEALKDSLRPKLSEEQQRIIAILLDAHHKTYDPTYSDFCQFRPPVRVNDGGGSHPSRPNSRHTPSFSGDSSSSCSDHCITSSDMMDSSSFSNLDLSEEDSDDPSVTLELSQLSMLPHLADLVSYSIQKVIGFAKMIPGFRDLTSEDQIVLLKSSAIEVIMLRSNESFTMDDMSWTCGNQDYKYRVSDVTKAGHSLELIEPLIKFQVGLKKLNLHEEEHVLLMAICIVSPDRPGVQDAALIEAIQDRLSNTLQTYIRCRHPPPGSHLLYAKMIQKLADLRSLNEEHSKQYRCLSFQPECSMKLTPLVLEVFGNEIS

c1ccc(Oc2ccccc2)cc1
inactive: Potency [1] | outcome [2] | outcome [3] | outcome [4] | outcome [5] | outcome [6] | outcome [7] | outcome [8] | outcome [9] | outcome [10] | outcome [11] | outcome [12] | outcome [13] | Potency [14] | outcome [15] | Potency [16] | outcome [17] | Potency [18] | Potency [19]

COc1ccc(OC)cc1
inactive: Potency [1] | outcome [2] | outcome [3] | outcome [5] | outcome [7] | outcome [8] | outcome [20] | outcome [9] | outcome [10] | outcome [11] | outcome [12] | outcome [13] | Potency [14] | outcome [15] | Potency [16] | outcome [17] | Potency [18] | Potency [19]

COC(=O)c1cccnc1
inactive: Potency [1] | outcome [2] | outcome [3] | outcome [5] | outcome [7] | outcome [8] | outcome [9] | outcome [10] | outcome [11] | outcome [12] | outcome [13] | Potency [14] | outcome [15] | Potency [16] | outcome [17] | Potency [18] | Potency [19]

OCc1cccc(Oc2ccccc2)c1
inactive: Potency [1] | outcome [2] | outcome [3] | outcome [4] | outcome [5] | outcome [6] | outcome [7] | outcome [8] | outcome [20] | outcome [9] | outcome [10] | outcome [11] | outcome [12] | outcome [13] | Potency [14] | outcome [15] | Potency [16] | outcome [17] | Potency [18] | Potency [19]

CC(C)OC(=O)COc1ccc(Cl)cc1Cl
inactive: Potency [1] | outcome [2] | outcome [3] | outcome [4] | outcome [5] | outcome [6] | outcome [7] | outcome [9] | outcome [10] | outcome [11] | outcome [12] | outcome [13] | Potency [14] | Potency [16] | outcome [17] | Potency [18] | Potency [19]

NCCCCCCN
inactive: Potency [1] | outcome [2] | outcome [3] | outcome [5] | outcome [7] | outcome [8] | outcome [9] | outcome [10] | outcome [11] | outcome [12] | outcome [13] | Potency [14] | Potency [16] | outcome [17] | Potency [18] | Potency [19]

Cc1ccc(C(C)C)c(O)c1
inactive: Potency [1] | outcome [2] | outcome [3] | outcome [5] | outcome [7] | outcome [8] | outcome [10] | outcome [11] | outcome [12] | outcome [13] | Potency [14] | outcome [15] | Potency [16] | outcome [17] | Potency [18] | Potency [19]

CC(CCl)OP(=O)(OC(C)CCl)OC(C)CCl (stereo not drawn)
inactive: Potency [1] | outcome [2] | outcome [3] | outcome [4] | outcome [5] | outcome [6] | outcome [7] | outcome [8] | outcome [9] | outcome [10] | outcome [11] | outcome [12] | Potency [14] | outcome [15] | Potency [16] | outcome [17] | Potency [18] | Potency [19]

CCCCCCCCCCCCCCCCO
inactive: Potency [1] | outcome [2] | outcome [3] | outcome [5] | outcome [7] | outcome [8] | outcome [20] | outcome [9] | outcome [10] | outcome [11] | outcome [12] | outcome [13] | Potency [14] | Potency [16] | outcome [17] | Potency [18] | Potency [19]

CN1C(=O)CC[C@H]1c1cccnc1
inactive: outcome [2] | outcome [5] | outcome [7] | outcome [9] | outcome [10] | outcome [11] | outcome [12] | outcome [13] | Potency [14] | outcome [15] | Potency [16] | outcome [17] | Potency [18] | Potency [19]

CCc1ccccc1CC
inactive: viability change, negative = cytotoxic [2] -6.24% [at 13.7 µM] | viability change, negative = cytotoxic [5] 18.7% [at 13.2 µM] | outcome [7] | outcome [9] | viability change, negative = cytotoxic [10] 4.82% [at 15.1 µM] | outcome [11] | outcome [12] | outcome [13] | Potency [14] | Potency [16] | outcome [17] | Potency [18] | Potency [19]

CC(C)CC(=O)CC(C)CC(C)C (stereo not drawn)
inactive: Potency [1] | outcome [2] | outcome [3] | outcome [4] | outcome [5] | outcome [6] | outcome [7] | outcome [9] | outcome [10] | outcome [11] | outcome [12] | outcome [13] | Potency [14] | outcome [15] | Potency [16] | outcome [17] | Potency [18] | Potency [19]

C=CC(=O)OCCC(=O)O
inactive: outcome [2] | outcome [5] | outcome [7] | outcome [8] | outcome [20] | outcome [9] | outcome [10] | outcome [11] | outcome [12] | outcome [13] | Potency [14] | Potency [16] | outcome [17] | Potency [18] | Potency [19]

CC1(C)NC(=O)NC1=O
inactive: Potency [1] | outcome [2] | outcome [3] | outcome [5] | outcome [7] | outcome [8] | outcome [20] | outcome [9] | outcome [10] | outcome [11] | outcome [12] | outcome [13] | Potency [14] | Potency [16] | outcome [17] | Potency [18] | Potency [19]

CC(O)CC(C)(C)O (stereo not drawn)
inactive: outcome [2] | outcome [5] | outcome [7] | outcome [8] | outcome [20] | outcome [9] | outcome [10] | outcome [11] | outcome [12] | outcome [13] | Potency [14] | Potency [16] | outcome [17] | Potency [18] | Potency [19]

COc1cc(OC)c(C(=O)CCCN2CCCC2)c(OC)c1
inactive: Potency [1] | outcome [2] | outcome [3] | outcome [5] | outcome [7] | outcome [8] | outcome [9] | outcome [10] | outcome [11] | outcome [12] | outcome [13] | Potency [14] | outcome [15] | Potency [16] | outcome [17] | Potency [18] | Potency [19]

CC(=O)CCC=C(C)C
inactive: Potency [1] | outcome [2] | outcome [3] | outcome [5] | outcome [7] | outcome [8] | outcome [20] | outcome [9] | outcome [10] | outcome [11] | outcome [12] | outcome [13] | Potency [14] | outcome [15] | Potency [16] | outcome [17] | Potency [18] | Potency [19]

O=C(O)c1cc2ccccc2cc1O
inactive: Potency [1] | outcome [2] | outcome [3] | outcome [5] | outcome [7] | outcome [8] | outcome [20] | outcome [9] | outcome [10] | outcome [11] | outcome [12] | outcome [13] | Potency [14] | outcome [15] | Potency [16] | outcome [17] | Potency [18] | Potency [19]
